TSHR agonist: TSH receptor (human) agonism | HEK293-CNG-TSHR cells (CNG channel as cAMP sensor), membrane potential dye, cAMP | 0.48% of 73,000 active | Potency, µM (doses to about 57.1 µM), usual class: activators | AID 926; active = well fitted activation curve with a large enough effect in the main read-out, with a control signal flat, not every such curve was filed as active; inconclusive = small, poorly fitted or top-dose-only effect, or a change in a side signal; inactive = no such curve, though single readings can be large or run the other way; reference of the percent scale not stated here;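 also: the control signal comes from parental cells without the receptor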
Target sequence (P16473 whole entry, looked up): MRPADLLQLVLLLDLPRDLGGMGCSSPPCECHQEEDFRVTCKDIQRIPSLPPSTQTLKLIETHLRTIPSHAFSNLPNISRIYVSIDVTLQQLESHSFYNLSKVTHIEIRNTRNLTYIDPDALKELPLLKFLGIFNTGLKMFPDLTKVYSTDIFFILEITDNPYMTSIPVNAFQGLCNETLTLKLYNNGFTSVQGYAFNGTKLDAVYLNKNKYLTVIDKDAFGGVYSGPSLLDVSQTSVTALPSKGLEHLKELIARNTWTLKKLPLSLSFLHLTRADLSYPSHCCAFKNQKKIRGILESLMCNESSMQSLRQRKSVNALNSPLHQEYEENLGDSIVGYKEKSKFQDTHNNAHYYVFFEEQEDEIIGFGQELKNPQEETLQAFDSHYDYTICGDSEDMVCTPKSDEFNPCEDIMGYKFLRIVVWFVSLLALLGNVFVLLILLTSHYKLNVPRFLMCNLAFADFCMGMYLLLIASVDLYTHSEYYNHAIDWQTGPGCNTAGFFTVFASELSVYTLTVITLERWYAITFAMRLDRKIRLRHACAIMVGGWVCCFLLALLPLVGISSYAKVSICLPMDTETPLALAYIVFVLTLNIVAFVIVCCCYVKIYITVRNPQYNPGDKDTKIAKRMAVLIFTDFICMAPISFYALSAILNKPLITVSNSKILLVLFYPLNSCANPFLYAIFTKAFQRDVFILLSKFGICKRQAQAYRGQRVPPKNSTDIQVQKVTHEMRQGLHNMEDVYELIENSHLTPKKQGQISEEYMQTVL
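HEK 293 cells stably expressing TSHR and a cAMP-gated CNG channel; parental CNG-only cells as counterscreen. Cells preloaded 60 min with membrane potential dye plus 100 uM RO 20-1724, then compound 30 min; fluorescence read at 590 nm.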
HEK293 cAMP cs: parental HEK293 cAMP activation (counter-screen); parental HEK293 CNG cAMP sensor, membrane potential fluorescence; Potency, µM (doses to about 57.1 µM), hits mostly activators; 2.5% of 73,000 active; AID 938; also: nearly all actives have a fitted effect of over 55% in size
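Counterscreen for endogenous-receptor signalling: CNG-channel HEK 293 cells report cAMP rise by membrane depolarization. After 60 min dye equilibration with 100 uM RO 20-1724, compounds incubated 30 min before bottom-read fluorescence at 590 nm.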
Tau fil binding: binds recombinant human tau filaments; P10636; recombinant tau filaments, thioflavin S fluorescence, 15 h; filaments grown with octadecylsulfate alongside compound; Potency, µM (doses to about 57.1 µM); 2% of 71,000 active; AID 596;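 also: actives lower thioflavin S fluorescence by blocking filaments or displacing dye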
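Recombinant tau protein (human, 1 uM final) plus 30 uM ODS in HEPES pH 7.4 with NaCl, DTT and thioflavine S. Compound present from the start; fluorescence at 510 nm after 15 h, 37 C.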
ERK AVP block: inhibitors of vasopressin-stimulated ERK signaling pathway; HEK293-V1b, vasopressin-stimulated pERK AlphaScreen; Potency, µM (titrated, usually from 57.5 µM), most hits filed as inhibitors; 0.99% of 72,000 active; AID 995; also: nearly all actives have a fitted effect of over 55% in size
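qHTS, compounds titrated on V1b-expressing HEK293 cells. Preincubation 30 min at 37C, vasopressin 25 nM for 5 min, lysis 10 min, bead incubation 5 hr at room temperature.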
CRE Fsk mod: modulators of forskolin-stimulated CRE signaling in CHO cells; AID 662; CHO CRE-bla reporter (cAMP response element driving beta-lactamase), forskolin EC10, beta-lactamase ratio; 2.5% of 71,000 active; Potency, µM (highest dose often 38.2 µM), hits mostly activators; active = well fitted activation curve with a large enough effect in the signal ratio, with a control signal flat, not every such curve was filed as active; inconclusive = small, poorly fitted or top-dose-only effect, or effect the other way, or a change in a side signal; the % refers to the signal ratio
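AC50 values, positive or negative, reflect shifts in EC10 NKH 477-induced CRE-bla reporter activity in CHO cells. Incubation lasted 3 h at 37 °C before CCF4 substrate (2 h, room temperature) and ratiometric 460/530 nm reading.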
Each line names hits and unclear results; the compound was inactive in the other large screens; ! = not confirmed by another sample. Sampled rows, rich in hits. Any-hit rate of the full collection: about 7.4%. Unless noted, calls follow the shape of the dose curve; as a rule, active = well fitted curve in the direction sought with a large enough effect; inconclusive = small, poorly fitted or top-dose-only effect, or another doubt; inactive = no such curve, though single readings can be large; an effect the other way counts as inactive or inconclusive.

Cc1ccc(N=Nc2c(O)ccc3cc(S(=O)(=O)O)ccc23)cc1	Tau fil binding 3.16µM
NC[C@H]1O[C@H](n2cnc3c(N)ncnc32)C[C@@H]1O	none
Clc1ccc2c(NC3CCC(N4CCCCC4)CC3)ccnc2c1 (configuration not stated)	none
NC(=O)c1cc2ccc(O)cc2oc1=Nc1ccccc1	ERK AVP block 7.94µM, CRE Fsk mod inconclusive
S[C@@H]1CCCN(Cc2ccccc2)C1	none
CCSc1nncn1/N=C/c1ccc(OC)c(OC)c1	CRE Fsk mod 10µM
c1nc(N2CCNCC2)c2cc(-c3ccc4c(c3)OCO4)ccc2n1	CRE Fsk mod inconclusive
CC(=O)O[C@H]1C(=O)[C@]2(C)[C@H]([C@H](OC(=O)c3ccccc3)[C@@]3(O)C[C@H](OC(=O)[C@@H](O)[C@@H](NC(=O)c4ccccc4)c4ccccc4)C(C)=C1C3(C)C)[C@]1(OC(C)=O)CO[C@@H]1C[C@@H]2O	Tau fil binding inconclusive, CRE Fsk mod inconclusive (no result: ERK AVP block)
O=c1c(-c2cc(F)cc(F)c2)nc2cncnc2n1Cc1ccccc1Cl	Tau fil binding inconclusive, ERK AVP block inconclusive, CRE Fsk mod inconclusive
COc1ccccc1-c1c(C)c(C)nc(N)c1C#N	none
O=C(O)CN(CC(=O)O)c1ccccc1	TSHR agonist inconclusive, HEK293 cAMP cs inconclusive
N#Cc1c2n(c3c(=O)n(Cc4ccc(Cl)cc4)cnc13)CCCCC2	CRE Fsk mod 3.2µM
Cc1cc(O)c(C(C)(C)C)cc1Sc1cc(C(C)(C)C)c(O)cc1C	TSHR agonist inconclusive, HEK293 cAMP cs inconclusive, Tau fil binding 20µM, ERK AVP block inconclusive, CRE Fsk mod inconclusive
O=C1C[C@@H](O)[C@@H](O)[C@H]2[C@@H]3C(=O)N(C4CCCCC4)C(=O)[C@@H]3CC[C@H]12	none (no result: Tau fil binding, CRE Fsk mod)
COC(=O)c1ccc(C23CC2(C(NP(=O)(c2ccccc2)c2ccccc2)c2ccccc2)C3)cc1 (configuration not stated)	TSHR agonist inconclusive, HEK293 cAMP cs inconclusive
COc1ccc(-c2nc3c(c4c2CC(C)OC4)CN(CCC(C)C)CC3)cc1 (configuration not stated)	none (no result: Tau fil binding, CRE Fsk mod)
CN(C)c1ccc(-c2ccc3ncnc(N(C)C)c3c2)cc1	Tau fil binding 5.01µM, ERK AVP block inconclusive, CRE Fsk mod 10µM
O=C(CN1CCCC1)NCC12CC3CC(CC(C3)C1)C2	Tau fil binding 32µM
CCn1c(CCNC(=O)c2ccc(OC)c(OC)c2)nc2ccccc21	TSHR agonist inconclusive, HEK293 cAMP cs inconclusive, CRE Fsk mod 12.6µM
CCOC(=O)N/N=C1/C[C@@H](O)[C@@H](O)[C@@H]2[C@H]3C(=O)N(c4ccc(F)cc4F)C(=O)[C@@H]3CC[C@H]12	none (no result: Tau fil binding, CRE Fsk mod)
COc1c2occc2c(OC)c2c(=O)cc(C)oc12	ERK AVP block inconclusive, CRE Fsk mod 7.9µM
COc1ccc(-c2noc(CCN3C(=O)c4ccccc4C3=O)n2)cc1OC	ERK AVP block inconclusive, CRE Fsk mod 3.2µM
COc1cccc(NC(=O)CCSc2nnc3scc(-c4ccccc4)n23)c1	CRE Fsk mod 0.4µM
COc1ccc(-c2cn3cccnc3n2)cc1NC(=O)c1ccc(Br)o1	CRE Fsk mod 2.5µM
CCc1ccc2c(-c3cccc(Cl)c3)nc(=O)n(CC)c2n1	TSHR agonist inconclusive, HEK293 cAMP cs inconclusive, Tau fil binding 31.6µM, CRE Fsk mod 0.794µM
Cc1ccc(-c2csc3nnc(SCC(=O)N4CCN(Cc5ccccc5)CC4)n23)cc1	Tau fil binding 20µM
Cc1cccn2c(=O)c3cc(C(=O)NCc4cccnc4)c(=N)n(C(C)C)c3nc12	TSHR agonist inconclusive, CRE Fsk mod 13µM
CCCN(CCC)c1nc2ccccc2nc1C(C#N)C(=O)OCCOC (configuration not stated)	Tau fil binding 1.26µM, CRE Fsk mod 12.6µM (no result: TSHR agonist)
Cc1ccc(S(=O)(=O)Nc2ccc(O)c(C(=O)O)c2)c(C)c1	none (no result: Tau fil binding, ERK AVP block, CRE Fsk mod)
CCOC(=O)C1=C(C)NC(=O)NC1/C(C)=C/c1ccccc1 (configuration not stated)	ERK AVP block 31.6µM
CCOC(=O)Cc1csc(NC(=O)CSc2ncnc3c2cnn3-c2ccccc2Cl)n1	TSHR agonist inconclusive, HEK293 cAMP cs inconclusive, ERK AVP block 39.8µM
CCNc1nc(Oc2ccc(C(=O)OCC)cc2)nc(SC)n1	TSHR agonist inconclusive, HEK293 cAMP cs inconclusive, CRE Fsk mod inconclusive
Cc1ccccc1OCC(O)Cn1c(=N)n(CCN2CCOCC2)c2ccccc21 (configuration not stated)	TSHR agonist inconclusive, HEK293 cAMP cs 10µM

Source: PubChem BioAssay
